Only some compounds are listed: those with a hit (about 3.4% of all), similar ones and a draw of the others.
GPR151 ag: activates the human receptor GPR151; AID 1508602; Q8TDV0; activation, % at 11.2 µM; PathHunter beta-arrestin GPR151 cells, luminescence; 650,000 tested, 1% active; in the data active = activation above about 4.9%;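 also: 0% = median of compound wells and 100% = cells with positive control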
FBW7 act: human FBW7 E3 ligase activation, primary screen. AlphaScreen FBW7–phospho-cyclin E peptide binding, activator screen. normalized activity (activation), % at 26.1 µM. 650,000 tested, 0.13% active; in the data active = normalized activity above about 1.9%;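 also: purified mutant Fbw7 with reduced substrate affinity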
TEAD-YAP block: TEAD-YAP interaction inhibition; inhibition, % at 9.12 µM; 640,000 tested, 1.4% active; HEK-TIYL cells, TEAD-Gal4/YAP UAS-luciferase luminescence; in the data active = inhibition above about 32%;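 also: 0% = median of test compound wells and 100% = reference inhibitor wells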
MITF inh: blocks human microphthalmia-associated transcription factor; O75030; AlphaScreen MITF homodimerization, bead proximity signal; inhibition, % at 2.6 µM; 650,000 tested, 0.91% active; in the data active = inhibition above about 50%;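 also: 0% = vehicle wells with protein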
Target sequence (O75030 whole entry, looked up): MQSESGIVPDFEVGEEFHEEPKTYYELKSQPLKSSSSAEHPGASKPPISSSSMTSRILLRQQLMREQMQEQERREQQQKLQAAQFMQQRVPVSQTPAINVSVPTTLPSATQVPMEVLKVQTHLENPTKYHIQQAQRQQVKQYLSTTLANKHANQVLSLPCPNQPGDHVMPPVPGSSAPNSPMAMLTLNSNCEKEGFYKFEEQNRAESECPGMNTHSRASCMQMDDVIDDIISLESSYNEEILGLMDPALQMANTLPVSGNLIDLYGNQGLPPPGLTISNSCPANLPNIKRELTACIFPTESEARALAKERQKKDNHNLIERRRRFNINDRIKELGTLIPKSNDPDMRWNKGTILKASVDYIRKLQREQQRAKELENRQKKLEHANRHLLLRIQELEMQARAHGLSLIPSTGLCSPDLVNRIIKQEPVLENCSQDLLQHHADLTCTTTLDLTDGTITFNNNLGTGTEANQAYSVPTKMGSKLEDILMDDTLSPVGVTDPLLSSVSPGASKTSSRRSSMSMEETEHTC
An asterisk follows results filed as active.

Cc1ccn2cc(C(=O)Nc3cccc(F)c3)nc2c1 was read as GPR151 ag -5, FBW7 act 0, TEAD-YAP block 58* and MITF inh 22.
For O=C(CSc1nnnn1-c1ccc(Cl)cc1)Nc1ccc(C(=O)O)cc1 the results were GPR151 ag 0, FBW7 act 1, TEAD-YAP block 5 and MITF inh 10.
Screening Cc1c(C(=O)c2ccc(C#N)cc2)c2ccccn2c1CCC#N returned GPR151 ag 0, FBW7 act 0, TEAD-YAP block -5 and MITF inh 9.
COc1cc(C)ccc1S(=O)(=O)Oc1cccc2ccc(C)nc12 was read as GPR151 ag 1, FBW7 act 0, TEAD-YAP block 37* and MITF inh 11.
Screening COc1cc(C(=O)/C=C/Nc2ccc(Br)cc2)cc(OC)c1OC returned GPR151 ag 0, FBW7 act 0, TEAD-YAP block 38* and MITF inh -2.
COc1ccc(CNC(=O)N2CCC(c3nnc(C4CC4)s3)CC2)cc1 was read as GPR151 ag 0, FBW7 act 3.1*, TEAD-YAP block 4 and MITF inh 5.
For CC(C)CNC(=O)c1cc(-c2ccc(O)cc2)on1 the results were GPR151 ag 0, FBW7 act 0, TEAD-YAP block 39* and MITF inh 5.
For C=C1C(=O)OC23C1CCC(C)C2CCC1(C)OC13 (configuration not stated) the results were GPR151 ag 1, FBW7 act 0, TEAD-YAP block 61* and MITF inh -6.
CC1=C(C(=O)OCCOc2ccccc2)C(c2ccccc2[N+](=O)[O-])C2=C(CCCC2=O)N1 (configuration not stated) was read as GPR151 ag -1, FBW7 act 0, TEAD-YAP block 35* and MITF inh 1.
For Cn1c(=O)oc2cc(S(=O)(=O)N3CCCc4ccccc43)ccc21 the results were GPR151 ag -1, FBW7 act 1, TEAD-YAP block 55* and MITF inh 8.
Screening CC1(C)C(C(=O)O)N2C(=O)C(NC(=O)C(C(=O)O)c3ccccc3)C2S1=O (configuration not stated) returned GPR151 ag -1, FBW7 act 2.5*, TEAD-YAP block 1 and MITF inh 23.
`C[C@H]1C(=O)N2CCN(CCc3ccccc3)C[C@@H]2C(=O)N1C` gave GPR151 ag 1, FBW7 act 0, TEAD-YAP block 1 and MITF inh 1.
`O=C(O)C1CCC(CN(Cc2cccc(Br)c2)C(=S)Nc2ccccc2F)CC1` (configuration not stated) gave GPR151 ag 0, FBW7 act 0, TEAD-YAP block 11 and MITF inh 7.
C=CCNc1cc(-c2ccccc2)nc2ncnn12 was read as GPR151 ag 0, FBW7 act 0, TEAD-YAP block -3 and MITF inh -2.
For Cc1cccc(N2CCN(C(=O)c3ccncc3)CC2)c1C the results were GPR151 ag -2, FBW7 act 0, TEAD-YAP block 50* and MITF inh 13.
`COc1ccccc1/C=C/CN1CCN(Cc2ccccc2)CC1` gave GPR151 ag 0, FBW7 act 0, TEAD-YAP block -2 and MITF inh 38.
COc1c(C)cccc1C(=O)N1CCN(c2ncccn2)CC1 was read as GPR151 ag 1, FBW7 act 0, TEAD-YAP block 2 and MITF inh 5.
For O=[N+]([O-])c1ccc(Sc2nnnn2-c2ccccc2)c(Cl)c1 the results were GPR151 ag 0, FBW7 act 0, TEAD-YAP block 34* and MITF inh 21.
Oc1c(CN2CCCCCC2)cc(Cl)c2cccnc12 was read as GPR151 ag -1, FBW7 act -1, TEAD-YAP block 51* and MITF inh 46.
`C/C(=N\O)c1c(C)nc2ccc(Cl)cn12` gave GPR151 ag 3, FBW7 act 0, TEAD-YAP block 1 and MITF inh 5.
For CCc1cc2c(NCCc3ccccc3)ncnc2s1 the results were GPR151 ag 2, FBW7 act 0, TEAD-YAP block 36* and MITF inh 0.
`CCC(Sc1nc2c(c(=O)n1-c1ccccc1)SCC2)C(=O)OC` (configuration not stated) gave GPR151 ag 0, FBW7 act 0, TEAD-YAP block 7 and MITF inh 0.
CC1=C(C#N)C(c2ccc(C)cc2)C2=C(CC(c3ccccc3)CC2=O)N1 (configuration not stated) was read as GPR151 ag -1, FBW7 act 0, TEAD-YAP block 32* and MITF inh 2.
For COc1ccc(NC(=O)CSc2nc3ccc(N)cc3s2)cc1 the results were GPR151 ag 0, FBW7 act 0, TEAD-YAP block -24 and MITF inh 10.
`CC(=O)NC1=NC(=O)/C(=C/c2ccc(-c3ccc(Cl)cc3Cl)o2)S1` gave GPR151 ag 1, FBW7 act 0, TEAD-YAP block 6 and MITF inh 18.
O=c1c2sc(=S)n(Cc3ccco3)c2nc(SCc2ccc(F)cc2Cl)n1-c1ccc(F)cc1 was read as GPR151 ag -1, FBW7 act 0, TEAD-YAP block -5 and MITF inh 3.
`O=C(Nc1ccc(Oc2ccccc2)cc1)c1ccc(F)c(S(=O)(=O)NCc2ccccc2Cl)c1` gave GPR151 ag 1, FBW7 act 0, TEAD-YAP block 41* and MITF inh 1.
Screening Cc1nc(C)n(-c2ccc(Nc3cc(-n4cc(C)c(Nc5ccccc5)n4)ccn3)cc2)n1 returned GPR151 ag 2, FBW7 act 1.9*, TEAD-YAP block 25 and MITF inh 27.
Cc1ccn2c(-c3csc(Nc4cccc(O)c4)n3)c(C)nc2c1 was read as GPR151 ag 0, FBW7 act 0, TEAD-YAP block 49* and MITF inh 4.
`CC1(C)CC(=O)C2=C(C1)OC(N)=C(C#N)C2c1cc(C(C)(C)C)c(O)c(C(C)(C)C)c1` (configuration not stated) gave GPR151 ag 1, FBW7 act 0, TEAD-YAP block 80* and MITF inh 11.
For COc1ccc2cc3c(N)nn(C(=O)c4ccccc4Cl)c3nc2c1 the results were GPR151 ag -2, FBW7 act 0, TEAD-YAP block 45* and MITF inh 9.
For Cn1cc(C(=O)N2CCN(c3ccccc3Cl)CC2)c2ccccc2c1=O the results were GPR151 ag 0, FBW7 act 0, TEAD-YAP block 43* and MITF inh 8.
CC(C)(C)SCCNC(=O)Cc1ccccc1[N+](=O)[O-] was read as GPR151 ag 1, FBW7 act 0, TEAD-YAP block -10 and MITF inh 5.
